According to PubChem BioAssay (NCI):
Where “and” joins values, the source holds several entries; their conditions need not be identical. Identical values can stand only once. Compounds without any hit were thinned out: in the full panel of roughly 83,000, 20% have a hit.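 Plates (96-well) were seeded with cells, treated with compound at one concentration, and incubated for 48 hours before percent growth was determined.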 Calls of active or inactive are those of the source. Rule for the calls: active = growth percent below 10; inactive = the rest.

Test system: MCF7 breast
Assay: NCI-60 one-dose screen, 48 h (100 = growth as untreated, 0 = no growth, -100 = all killed)
Details: 10 µM unless noted

Row | SMILES | growth
1 | N#Cc1c(N)oc(-c2cccc([N+](=O)[O-])c2)c1C#N | 12.3% [100 µM] (inactive) and -50% [100 µM] (active)
2 | O=C(O)c1n[nH]nc1Cl | 94.1% [100 µM] (inactive) and 80.7% [100 µM] (inactive)
3 | CCOC(=O)COc1cc(-c2ccccc2)nc2cc(F)ccc12 | 49.3% [100 µM] (inactive) and 35.8% [100 µM] (inactive)
4 | CCCCCCCCCC(O)CC(=O)c1c(O)cccc1O (centres undefined) | -63.9% [100 µM] (active) and -46.7% [100 µM] (active)
5 | CCCCCCCCOC(=O)C12Oc3ccc(-c4ccc5c(c4O)C(O)=C4C(=O)CC(C)C(O)C4(C(=O)OCCCCCCCC)O5)c(O)c3C(O)=C1C(=O)CC(C)C2O (centres undefined) | -22.3% [100 µM] (active) and -100% [100 µM] (active)
6 | CC(C)(C)c1cc(C2COC(=O)COCCOCC(=O)OCCOCCO2)cc(C(C)(C)C)c1O (centres undefined) | 70.6% [100 µM] (inactive) and 74.1% [100 µM] (inactive)
7 | CC(=O)C1=C(C)N2C(=NC3=C(CCc4ccccc43)C2c2ccc(Cl)cc2)S1 (centres undefined) | 24.9% [100 µM] (inactive) and 9.75% [100 µM] (active)
8 | COC(=O)/C(=N\NC(=S)NN)C(C(=O)OC)C(=O)C(=O)Nc1cccc(C(F)(F)F)c1 (centres undefined) | 63.8% [100 µM] (inactive) and 8.67% [100 µM] (active)
9 | COc1ccc2nc(NC(=O)/C(C#N)=C/c3ccccc3)sc2c1 | 4.79% [100 µM] (active) and 1.62% [100 µM] (active)
10 | CC1OC23CCCCC2C(C#N)(C#N)C1(C#N)C(=N)O3 (centres undefined) | -34% [100 µM] (active)
11 | CC1C2(C)OC(=N)C(C#N)(C(c3cccc([N+](=O)[O-])c3)O2)C1(C#N)C#N (centres undefined) | 98.4% [100 µM] (inactive)
12 | CC(=O)c1ccc(NC(=O)/C(CC(=O)/C=C/c2ccccc2)=N/NC(N)=S)cc1 | 52.9% [100 µM] (inactive) and 4.14% [100 µM] (active)
13 | COC(=O)C1CCC(=O)N1CN(C(C)=O)c1cccc(O)c1 (centres undefined) | 90.1% [100 µM] (inactive) and 83.5% [100 µM] (inactive)
14 | CCOC(=O)c1cc(C)nc2c1c(=O)n(-c1ccccc1)c(=O)n2CCCCN1CCN(c2ncccn2)CC1 | 100% [100 µM] (inactive) and 90.8% [100 µM] (inactive)
15 | COC(=O)C(=O)C(C(=O)C(=O)Nc1ccc(Cl)c(Cl)c1)c1nc2ccc(C(=O)c3ccccc3)cc2[nH]c1=O (centres undefined) | 32.4% [100 µM] (inactive) and 5.18% [100 µM] (active)
16 | CCC(C)C1(O)OC2CC3(C)OC(=CC3=O)/C(C)=C\C3OC(=O)C1(C)C32 (centres undefined) | -50% [100 µM] (active) and -100% [100 µM] (active)
17 | Cc1ccc(C)c(NC(=O)/C(=N\N)C(c2cnc3ccc([N+](=O)[O-])cc3n2)[N+](=O)[O-])c1 (centres undefined) | 50.4% [100 µM] (inactive) and 9.64% [100 µM] (active)
18 | C=C1C2CCC3C4(C)CCCC(C)(C(=O)O)C4CCC3(C2)C1OC(=O)/C(C)=C/C (centres undefined) | 1.75% [100 µM] (active) and 65.7% [100 µM] (inactive)
19 | COc1ccc(N=C(C)C(C)=Nc2ccc(OC)cc2)cc1 | 38.9% [100 µM] (inactive) and 11.1% [100 µM] (inactive)
20 | CCOc1cc2c(cc1O)C=C[C@@H]1[C@@H]2CC[C@]2(C)[C@@H](O)CC[C@@H]12 | -21% [100 µM] (active) and -100% [100 µM] (active)

Row | SMILES | growth
21 | CC(=O)C1=C(C)N2C(=NC3=C(CCc4ccccc43)C2c2cccc(Br)c2)S1 (centres undefined) | 35.9% [100 µM] (inactive) and 33.8% [100 µM] (inactive)
22 | Cc1ccc(OCC2OC(n3cnc4nc(N)nc(Cl)c43)CC2Oc2ccc(C)cc2)cc1 (centres undefined) | 45.4% [100 µM] (inactive) and -87.9% [100 µM] (active)
23 | N#Cc1n[nH]n(-c2ccccc2)c1=O | 95% [100 µM] (inactive) and 80.4% [100 µM] (inactive)
24 | CCO/C=N\C1=C(C#N)SC2=N/C(=C\c3ccc(OC)cc3)C(=O)N21 | 59.2% [100 µM] (inactive) and 48.6% [100 µM] (inactive)
25 | O=C(Cc1nc2ccc(C(=O)c3ccccc3)cc2[nH]c1=O)C(=O)Nc1ccccc1[N+](=O)[O-] | 27.4% [100 µM] (inactive) and 4.17% [100 µM] (active)
26 | CCCCCCCCCC(=O)CC(=O)c1c(O)cc(O)cc1O | -63.3% [75 µM] (active) and -13.9% [75 µM] (active)
27 | CCC1OC2(C)CC(C#N)(C#N)C1(C#N)C(=N)O2 (centres undefined) | 39.8% [100 µM] (inactive)
28 | NNc1[nH]c(=S)[nH]c1C(N)=O | 98.4% [100 µM] (inactive) and 70.9% [100 µM] (inactive)
29 | O=C(NC1=NC2C=CC([N+](=O)[O-])=CC2S1)C(=O)Nn1c(=S)[nH]c2ccccc2c1=O (centres undefined) | 52.7% [100 µM] (inactive) and 8.91% [100 µM] (active)
30 | COc1c(O)ccc(C2=Cc3ccc(O)cc3OC2)c1OC | -13.9% [100 µM] (active) and -13.3% [100 µM] (active)
31 | COc1c(OC)c(OC)c2c(c1OC)c(=O)c1ccccc1n2C | 65.5% [100 µM] (inactive) and -50% [100 µM] (active)
32 | O=C1c2ccccc2-c2c1c1ccccc1c(=O)n2CCO | 6.81% [100 µM] (active) and -32.3% [100 µM] (active)
33 | CSc1nc(Br)nc2ncn(C3CC(Oc4ccc(C)cc4)C(COc4ccc(C)cc4)O3)c12 (centres undefined) | 64.8% [100 µM] (inactive) and -36.2% [100 µM] (active)
34 | COC(=O)C(=O)C(C(=O)C(=O)Nc1ccccc1OC)c1nc2ccc([N+](=O)[O-])cc2[nH]c1=O (centres undefined) | 43% [100 µM] (inactive) and 41.8% [100 µM] (inactive)
35 | N#CC1(C#N)C2CCCCC23OC(=N)C1(C#N)C(c1ccco1)O3 (centres undefined) | -54% [100 µM] (active)
36 | C/C=C1\NC(=O)[C@H]2CSSCCC=C[C@H](CC(=O)N[C@H](C(C)C)C(=O)N2)OC(=O)[C@H](C(C)C)NC1=O | -73.3% [0.1 µM] (active) and -95.5% [0.1 µM] (active)
37 | C/C(=C\COc1cc(O)c2c(c1)C(=O)c1cc(C)cc(O)c1C2=O)CCC1OC1(C)C (centres undefined) | 20.6% [100 µM] (inactive) and 2.66% [100 µM] (active)
38 | Cc1ccc(OC2CC(n3cnc4ncnc(Cl)c43)OC2Oc2ccc(C)cc2)cc1 (centres undefined) | 8.44% [100 µM] (active) and -95.4% [100 µM] (active)
39 | C=CC(COC(=O)C(C)(C)OC(C)=O)c1ccc(OC(=O)C(C)C)c(OC)c1 (centres undefined) | -68.4% [100 µM] (active) and -69% [100 µM] (active)
